Measured values reported in PubChem BioAssay (NCATS).
Results filed as inconclusive are left out. The source made the active and inactive calls. Calls come from the whole dose curve.

target: Peroxisome proliferator-activated receptor delta (Homo sapiens) (UniProt Q03181); assay: qHTS assay for small molecule agonists of peroxisome proliferator-activated receptor delta signaling (AID 588534); conditions: HEK293T PPARdelta-UAS-bla, beta-lactamase ratio, 18 h; series mostly up to 76.7 µM
Source text: NIH Chemical Genomics Center [NCGC] U.S. Environmental Protection Agency [EPA] National Institutes of Environmental Health Sciences [NIEHS] National Toxicology Program [NTP] NCGC Assay Overview The Peroxisome proliferator-activated receptors (PPARs) are lipid-activated transcription factors of the nuclear receptor superfamily with three distinct subtypes namely PPAR alpha, PPAR delta (also called PPAR beta) and PPAR gamma. All these subtypes heterodimerizes with Retinoid X receptor (RXR) and have different physiological functions. […] This role of PPAR delta implicates the potential use of its ligands in the treatment of metabolic disorders.
Compounds were screened in a titration series in 1536-well format. […] Concentration-response titration points for each compound were fitted to the Hill equation yielding concentrations of half-maximal stimulation (EC50) and maximal response (efficacy) values. qHTS protocol for PPAR-delta beta-lactamase assay in agonist mode [Step] [Parameter] [Value] [Description] 1. Reagent; 6 uL; 4000 cells/well 2. Incubation; 37 C for 5 hrs 3. Compounds; 23 nL; 0.59 nM to 92 uM 4. […] Incubation; 37 C for 18 hrs 6. Detection reagent; 1 uL of CCF4-dye 7. Incubation; RT for 2 hrs 8. Detection; Fluorescence; Envision plate reader

Chain of Peroxisome proliferator-activated receptor delta (Homo sapiens) (Q03181 whole entry, looked up): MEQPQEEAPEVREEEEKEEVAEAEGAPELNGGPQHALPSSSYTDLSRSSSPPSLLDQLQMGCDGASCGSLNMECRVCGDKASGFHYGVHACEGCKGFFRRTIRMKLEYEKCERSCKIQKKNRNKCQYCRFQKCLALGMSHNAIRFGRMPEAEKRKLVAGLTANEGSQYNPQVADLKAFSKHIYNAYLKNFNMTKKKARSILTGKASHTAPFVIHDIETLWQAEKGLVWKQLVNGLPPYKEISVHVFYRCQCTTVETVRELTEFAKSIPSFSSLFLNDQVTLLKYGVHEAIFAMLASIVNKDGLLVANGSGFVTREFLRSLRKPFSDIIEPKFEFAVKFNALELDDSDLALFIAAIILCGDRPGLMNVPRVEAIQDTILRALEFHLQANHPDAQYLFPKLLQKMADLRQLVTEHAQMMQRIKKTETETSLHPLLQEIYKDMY

Row | Compound | outcome
1 | BrCC(Br)(Br)Br | inactive
2 | COC(=O)Nc1nc2ccccc2[nH]1 | inactive
3 | ClCC(Cl)Cl | inactive
4 | CC(C)[C@]12CC(=O)[C@H](C)[C@H]1C2 | inactive
5 | NNC(N)=S | inactive
6 | COc1ccc(C=O)cc1 | inactive
7 | c1ccc(NNc2ccccc2)cc1 | inactive
8 | CCN(N=O)C(N)=O | inactive
9 | Cl/C=C/Cl | inactive
10 | Cc1cnc[nH]1 | inactive
11 | OCCCCO | inactive
12 | COC(C)(C)C | inactive
13 | ClC=CCl | inactive
14 | N#CCCC#N | inactive
15 | C=C(Cl)CCl | inactive
16 | O=[N+]([O-])c1cc(Cl)c(Cl)c(Cl)c1 | inactive
17 | BrC(Br)Br | inactive
18 | C1CC2OC2CC1C1CO1 (stereo not given) | inactive
19 | Nc1ccc(Cl)c(Cl)c1 | inactive
20 | O=[N+]([O-])c1cc(Cl)c(Cl)cc1Cl | inactive

Row | Compound | outcome
21 | C=CC=O | inactive
22 | O=Cc1ccc(Cl)cc1Cl | inactive
23 | C/C=C/CC#N | inactive
24 | O=[N+]([O-])/C=C/c1ccccc1 | inactive
25 | Nc1ccc([N+](=O)[O-])cc1N | inactive
26 | Nn1cnnc1 | inactive
27 | [O-][Cl+]O | inactive
28 | CCSC(=O)N1CCCCCC1 | inactive
29 | CCN(CC)N=O | inactive
30 | N#CC(O)c1ccccc1 (stereo not given) | inactive
31 | N#CC(Cl)(Cl)Cl | inactive
32 | CCBr | inactive
33 | C=CC(=O)OC | inactive
34 | CNC(=O)O/N=C/C(C)(C)S(C)=O (stereo not given) | inactive
35 | Oc1c(Cl)c(Cl)cc(Cl)c1Cl | inactive
36 | [N-]=[N+]=[N-] | inactive
37 | COC(=O)Nc1cccc(OC(=O)Nc2cccc(C)c2)c1 | inactive
38 | CCCCCCCCCCCCCl | inactive
39 | O=S(=O)(O)F | inactive
40 | CCCCOCC1CO1 (stereo not given) | inactive
